Results: PubChem BioAssay

molecular target: Left-right determination factor 2 (Homo sapiens) (UniProt O00292); assay: small molecules binding LEFTY2 protein – biochemical, small-molecule microarray, 635 nm fluorescence scan, primary screen (AID 1110); conditions: higher = more signal
Sequence (O00292 whole entry, looked up): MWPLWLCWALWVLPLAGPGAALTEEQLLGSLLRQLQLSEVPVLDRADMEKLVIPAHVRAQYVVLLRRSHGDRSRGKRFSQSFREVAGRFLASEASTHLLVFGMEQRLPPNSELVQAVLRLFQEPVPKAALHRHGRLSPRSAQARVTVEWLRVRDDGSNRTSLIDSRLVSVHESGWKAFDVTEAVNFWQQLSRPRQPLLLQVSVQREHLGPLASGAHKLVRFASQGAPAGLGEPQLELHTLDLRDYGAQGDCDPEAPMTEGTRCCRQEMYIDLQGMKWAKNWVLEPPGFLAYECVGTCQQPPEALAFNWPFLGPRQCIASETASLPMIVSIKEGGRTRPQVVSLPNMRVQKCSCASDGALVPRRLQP

Row | Structure (SMILES) | composite z-score
1 | CCCN1C(=O)[C@@]2(CCC(=O)OC(C)(C)C)N=C(c3ccc(OCCCO)cc3)O[C@H]2c2ccccc21 | 0.163
2 | O=C(O)[C@H]1C[C@H]2C(=O)NCC(=O)N2[C@H]1c1ccc(O)cc1 | 0.205
3 | CC(C)c1ccc(NN2C(C(O)c3ccc(N(C)C)cc3)C=CC3C(=O)N(c4ccccc4)C(=O)C32)cc1 (stereo not given) | 0.0148
4 | CCC[C@@H]1C=C(C(=O)O)[C@H](c2ccc(C)cc2)N1S(=O)(=O)c1ccc(C)cc1 | -0.442
5 | CC(C)c1ccc(NN2C(C(O)c3c(F)cccc3Cl)C=CC3C(=O)N(c4ccccc4)C(=O)C32)cc1 (stereo not given) | 0.0094
6 | CC(C)=CCCC(C)=CC(O)C1C=CC2C(=O)N(c3ccccc3)C(=O)C2N1Nc1ccccc1 (stereo not given) | 0.12
7 | COCC1=C2[C@@H](CCc3ccccc3)OB(O)C[C@@H]2[C@@H]2C(=O)N(Cc3ccccc3)C(=O)[C@@H]2C1 | 0.0192
8 | COC(=O)[C@@]1(Cc2ccc(OC)cc2)[C@H]2c3cc(C(=O)N4CCCC4)n(CCc4c[nH]c5cc(F)ccc45)c3C[C@H]2CN1C(=O)c1ccccc1 | 0.259
9 | CC(C)N1CC=CC23O[C@@H]4C=CCOC(=O)[C@@H]4[C@H]2C(=O)N(CCO)[C@@H]3C1=O (stereo not given in full) | -1.65
10 | COC(=O)C(CC#Cc1ccc2c(c1)[C@]1(C(=O)N2)[C@H](c2ccc(OCCO)cc2)N2[C@H](c3ccccc3)[C@H](c3ccccc3)OC(=O)[C@H]2[C@@H]1C(=O)NC[C@H](O)c1ccccc1)C(=O)OC | -0.0571
11 | CC(C)NC(=O)[C@@]1(Cc2ccccc2I)c2ccccc2C(=O)N(Cc2ccccc2)[C@H]1c1ccc(CO)cc1 | 0.337
12 | CCOC(=O)C[C@H]1[C@H](OC(=O)Cc2ccc3c(c2)OCO3)[C@@H](NC(=O)c2ccc(-c3ccccc3)cc2)c2cc(OCCCO)ccc2N1C(=O)c1ccccc1 | 0.525
13 | CC(c1ccccc1)C(O)C1C=CC2C(=O)NC(=O)C2N1Nc1ccccn1 (stereo not given) | 0.313
14 | COc1ccc(C#Cc2ccc3c(c2)[C@]2(C(=O)N3)[C@H](c3ccc(O)cc3)N3[C@H](c4ccccc4)[C@H](c4ccccc4)OC(=O)[C@H]3[C@@H]2C(=O)NC[C@H](O)c2ccccc2)cc1 | 0.0197
15 | O=C1O[C@H](c2ccccc2)[C@H](c2ccccc2)N2[C@H]1[C@@H](C(=O)O)[C@]1(C(=O)Nc3ccc(C#CC4(O)CCCCCC4)cc31)[C@H]2c1ccc(OCCO)cc1 | -0.418
16 | NCCCCCCNC(=O)[C@H]1C[C@H]2C(=O)NCC(=O)N2[C@H]1c1cccc(OCCO)c1 | 0.816
17 | C=CCOC(=O)[C@H]1[C@@H]2C(=O)O[C@@H](c3ccccc3)[C@@H](c3ccccc3)N2[C@@H](c2ccc(OCCOC(=O)[C@@H]3C[C@@H]4C(=O)NCC(=O)N4[C@@H]3c3ccc(O)cc3)cc2)[C@]12C(=O)Nc1ccccc12 | 0.733
18 | [N-]=[N+]=Nc1ccccc1C[C@]1(C(=O)NCCN2CCOCC2)N=C(c2ccc(OCCCO)cc2)O[C@H]1c1ccccc1 | -0.0447

Row | Structure (SMILES) | composite z-score
19 | CC(C)N1C(=O)C[C@@](C(=O)NCc2ccccc2)(c2ccc([N+](=O)[O-])cc2)[C@H]1c1ccc(CO)cc1 | -0.57
20 | O=C1OCCC/C=C\[C@H]2OC34C=CCN(Cn5nnc6ccccc65)C(=O)[C@H]3N(CCCCCO)C(=O)[C@@H]4C12 (stereo not given in full) | -1.5
21 | NCCCCCNC(=O)[C@H]1C[C@H]2C(=O)NCC(=O)N2[C@H]1c1cccc(OCCO)c1 | 0.296
22 | CN1C=C(C(=O)OCCS(C)(=O)=O)C(C(=O)OCCS(C)(=O)=O)=CC(CCCO)=CC1C1CC1 (stereo not given) | -0.0097
23 | COCCOC(=O)N1C(=O)[C@@]2(c3cc(C#CC4=CCCCC4)ccc31)[C@H](C(=O)NC[C@H](O)c1ccccc1)[C@H]1C(=O)O[C@H](c3ccccc3)[C@H](c3ccccc3)N1[C@@H]2c1ccc(O)cc1 | 0.693
24 | CCCCCCCCCCC(O)C1C=CC2C(=O)N(Cc3ccccc3)C(=O)C2N1n1cnnc1 (stereo not given) | -0.62
25 | Cc1ccccc1C(O)C1C=CC2C(=O)N(C)C(=O)C2N1N1CCCCC1 (stereo not given) | 0.163
26 | CC(=O)NCCCC[C@@H]1NC(=O)[C@@H]2C[C@H](C(=O)NCCCCCCNC(=O)CS)[C@H](c3ccc(O)cc3)N2C1=O | -0.746
27 | C=CCOC(=O)[C@H]1[C@@H]2C(=O)O[C@@H](c3ccccc3)[C@@H](c3ccccc3)N2[C@@H](c2ccc(OCCOC(=O)[C@@H]3C[C@@H]4C(=O)N5CCC[C@H]5C(=O)N4[C@@H]3c3ccc(O)cc3)cc2)[C@]12C(=O)Nc1ccccc12 | 0.677
28 | C=CCC(OC(C)=O)[C@@H]1[C@@H](N(Cc2ccc(-c3ccccc3)cc2)C(=O)Cc2ccc(OC)cc2)c2cc(OCCCO)ccc2N1C(=O)c1ccc2ccccc2n1 (stereo not given in full) | -0.259
29 | COC(=O)C(CC#Cc1ccc2c(c1)[C@]1(C(=O)N2)[C@H](C(=O)NC[C@H](O)c2ccccc2)[C@H]2C(=O)O[C@H](c3ccccc3)[C@H](c3ccccc3)N2[C@@H]1c1ccc(OCCO)cc1)C(=O)OC | 0.696
30 | COc1ccc(C(O)C2C=CC3C(=O)N(c4ccccc4)C(=O)C3N2Nc2ccc([N+](=O)[O-])cc2)cc1OCc1ccccc1 (stereo not given) | 0.0921
31 | CC(=O)NCCCC[C@@H]1NC(=O)[C@@H]2C[C@H](C(=O)NCCCCN(C)C)[C@H](c3ccc(O)cc3)N2C1=O | -0.594
32 | CC(C)C(=C=CC[C@H](O)c1cccc(OCCO)c1)C[C@H](O)COCc1ccccc1 | -0.0641
33 | CC(C)C(=C=CC[C@@H](O)c1ccccc1OCCO)C[C@@H](O)c1ccccn1 | 0.28
34 | O=C1O[C@@H](c2ccccc2)[C@@H](c2ccccc2)N2[C@@H](c3ccccc3OCCO)[C@]3(C(=O)Nc4ccc(C#CC5(O)CCCCCC5)cc43)[C@@H](C(=O)Nc3nc4ccccc4s3)[C@H]12 | 0.628
35 | C=CCN1C(=O)[C@]2(O[C@H](CCO)[C@@H]([Si](C)(C)c3ccc(OC)cc3)[C@@H]2C)c2cc(NC(=O)[C@H](C)O)ccc21 | 0.0707
